Data reported in ChEMBL document CHEMBL3988442, “University of Dundee, Small-Polar-MMV Screening Library” (2021).
Screen size: about 69,000 compounds; about 1,000 (1.4%) showed an effect of 50% or more. The list comes from a sample in which strong results are over-represented; it also holds similar structures and randomly drawn compounds.

Tested on: Leishmania donovani
Test: Leishmania intramacrophage assay
Assay type: functional, organism-based
Design: scale not given: in the data most compounds retested in dose-response had high values

Structure (SMILES) | Percent Effect (30.3 µM, […]) [%] | Percent Effect (30 µM, 30.03 µM) [%]
O=C(NCC(=O)N1CCCCC1)c1ccoc1 | – | -16.27
CCN1C(=O)[C@H]2CN(Cc3cccnc3)C[C@H]2C12CCN(C(C)=O)CC2 | 4.627 | –
Cc1ccccc1C(Nc1ncnc2c1CCNC2)c1ccccc1 (centres undefined) | 61.26 | –
O=C(c1cocn1)N1CCC2(CC1)CC(OCC1CC1)CO2 (centres undefined) | 52.58 | –
Cl.O=C(Nc1cc(C(F)(F)F)c[nH]c1=O)C1CCCCN1 (centres undefined) | 10.48 | –
CCNC(=O)NC(C)c1nc(-c2ccc(Br)cc2)no1 (centres undefined) | 26.95 | –
Cc1nccn1Cc1nnc(C2CCN(c3ccncc3F)CC2)n1C | 4.988 | –
Cc1ccc(-c2cc(C(F)(F)F)nc(N3CCOCC3)n2)s1 | 2.404 | –
CN(C(=O)CCc1nc(C2CC2)no1)c1cc(C#N)c2ccccc2n1 | -8.685 | –
CN(C)CCN1CC[C@@H]2[C@@H]1CCN2C(=O)c1cccc(Cl)c1 | 54.02 | –
CCOc1ccc(CN(C)C(=O)c2nc(N3CCCC3)ncc2Cl)cc1 | 58.99 | –
Cc1ccc(-c2cc(CNc3ncnc4c3CCNCC4)no2)cc1 | 97.6 | –
CCCc1cc(C(=O)N2CCOC(c3nc(-c4cccs4)no3)C2)no1 (centres undefined) | – | 23.21
O=C(CCOCc1ccccc1)NS(=O)(=O)N1CCOc2ccccc21 | 54.49 | –
Cc1ccsc1CN(c1nc(CCN)nc2ccccc12)C1CC1 | 40.33 | –
COc1c(C2CCCN2C(=O)c2c[nH]c3ncccc23)c(C)nn1C (centres undefined) | – | -19.02
CC(=O)c1ccc(N2CCCC(CO)(Cc3ccccc3C)C2)nc1 (centres undefined) | 44.66 | –
CC1(C(=O)NC2CCCC2)CCCN(c2ncccn2)C1 (centres undefined) | 2.815 | –
Cc1nc2c(NCC(C)N(C)c3ccccc3)ncnc2o1 (centres undefined) | 33.01 | –
O=C(c1cccnc1)N1CCC2(CC1)CCN(Cc1ccccn1)C2=O | 28.38 | –
O=C(O)C(F)(F)F.O=C(c1ccnnc1)N1CCN2C[C@H](Oc3cccc(F)c3)C[C@H]2C1 | – | 5.462
COc1ccc(CC(=O)N2CCC(c3n[nH]c(C4CC4)n3)CC2)cc1 | 20.62 | –
COc1cccc(CN2CCCC3(CCN(C(=O)[C@H]4CCCO4)C3)C2)c1 (some centres undefined) | – | 29.96
Cc1ccccc1C(=O)N1CC[C@H](O)[C@@H](N2CCOCC2)CC1 | 5.268 | –
O=C1CCC(=O)N1CCN1CCC(=Cc2ccccc2)CC1 | 5.63 | –

Structure (SMILES) | Percent Effect (30.3 µM, […]) [%] | Percent Effect (30 µM, 30.03 µM) [%]
Cc1ncccc1Oc1cncc(C2CCCN2Cc2cncn2C)n1 (centres undefined) | 19.44 | –
Cc1cc(Nc2ccccn2)nc(C2CCCN(CCO)C2)n1.O=CO (centres undefined) | 32.66 | –
CCCC(=O)Nc1ccc(CC(=O)N(C)CCc2cn[nH]c2)cc1 | 12.21 | –
Cn1cc(C2CC(=O)NC23CCN(C(=O)Cc2ccccn2)CC3)cn1.O=C(O)C(F)(F)F (centres undefined) | 2.376 | –
Cc1c(-c2ccccc2)nc2c(c(C)c(C)n2CCN(C)C)c1N | 99.06 | –
CC(=O)N1CCC2(CC1)CN(C(=O)[C@@H]1CSCN1)c1ccc(Cl)cc12.O=C(O)C(F)(F)F | 42.29 | –
COc1cccc(Nc2nc(C3CCCNC3)c3sc(C)c(C)n23)c1.Cl (centres undefined) | 20.11 | –
O=C(c1cnn2c1OCCC2)N1CCC(Cc2ccccc2)CC1 | -34.88 | –
CCOCCN1CCN(CC(=O)NC2(C#N)CCCC2)CC1CC (centres undefined) | 4.261 | –
CO[C@H]1CCN(C(=O)c2cc(C)on2)C[C@@H]1Cc1ccccc1 | -10.42 | –
COc1ccc2c(ccn2CC(=O)NC[C@@H]2CCCN3CCCC[C@H]23)c1 | 29.51 | –
c1ccc(OCCNC2CCN(c3ncccn3)CC2)cc1 | 4.504 | –
FC(F)(F)COc1cccc(-c2nc3c([nH]2)CCNC3)c1 | 27.16 | –
CCCc1cc(CNC2CCN(c3nc4ccccc4s3)CC2)on1 | 35.92 | –
COCCC1(CNC(=O)NCC2CN(C)CCN2C)CCC1 (centres undefined) | 8.791 | –
C/N=C1/c2cc3cc(OC)ccc3n2CCN1C | -16.2 | –
CC(C)c1noc(C2CCN(S(=O)(=O)c3cccs3)CC2)n1 | -2.602 | –
CC(=O)c1cccc(OCCCC(=O)N(C)Cc2cnn(C)c2)c1 | -2.967 | –
CCNC(=O)c1ccnc(N2CCCC(COc3ccccc3C)C2)c1 (centres undefined) | 33.05 | –
Cc1nc(CN2CCc3ncnc(-c4ccccc4)c3CC2)cs1.O=C(O)C(F)(F)F | 41.98 | –
COc1cccc(Nc2nc(N3CCCC3)nc3c2CNCC3)c1.Cl | 98.87 | –
Cc1ncoc1C(=O)N1CCOC(CCCC(C)C)C1 (centres undefined) | -28.53 | –
Cc1cc(N2CCC(NCCOc3ccccc3)CC2)nc(C)n1 | 53.39 | –
NC(=O)CN1CCC(OCc2ccc(Cl)c(Cl)c2)CC1 | 39.98 | –
